Drawing on PubChem BioAssay AID1347074 (Center for Chemical Genomics, University of Michigan, 2019), this text covers z-score for 98 compounds.

Structures are written as SMILES. Among all 47,000 compounds or so, about 2,800 (6%) were called active. What follows is part of a selection rich in actives, with near analogues and random picks from the rest. Unmarked numbers belong to inactive results. Cut-off read from the data, not from the text of the source: active = z-score above about 3 (passing the limit was not always enough); inactive = the rest.

Endoribonuclease Dicer (Homo sapiens), sequence (Q9UPY3 whole entry, looked up): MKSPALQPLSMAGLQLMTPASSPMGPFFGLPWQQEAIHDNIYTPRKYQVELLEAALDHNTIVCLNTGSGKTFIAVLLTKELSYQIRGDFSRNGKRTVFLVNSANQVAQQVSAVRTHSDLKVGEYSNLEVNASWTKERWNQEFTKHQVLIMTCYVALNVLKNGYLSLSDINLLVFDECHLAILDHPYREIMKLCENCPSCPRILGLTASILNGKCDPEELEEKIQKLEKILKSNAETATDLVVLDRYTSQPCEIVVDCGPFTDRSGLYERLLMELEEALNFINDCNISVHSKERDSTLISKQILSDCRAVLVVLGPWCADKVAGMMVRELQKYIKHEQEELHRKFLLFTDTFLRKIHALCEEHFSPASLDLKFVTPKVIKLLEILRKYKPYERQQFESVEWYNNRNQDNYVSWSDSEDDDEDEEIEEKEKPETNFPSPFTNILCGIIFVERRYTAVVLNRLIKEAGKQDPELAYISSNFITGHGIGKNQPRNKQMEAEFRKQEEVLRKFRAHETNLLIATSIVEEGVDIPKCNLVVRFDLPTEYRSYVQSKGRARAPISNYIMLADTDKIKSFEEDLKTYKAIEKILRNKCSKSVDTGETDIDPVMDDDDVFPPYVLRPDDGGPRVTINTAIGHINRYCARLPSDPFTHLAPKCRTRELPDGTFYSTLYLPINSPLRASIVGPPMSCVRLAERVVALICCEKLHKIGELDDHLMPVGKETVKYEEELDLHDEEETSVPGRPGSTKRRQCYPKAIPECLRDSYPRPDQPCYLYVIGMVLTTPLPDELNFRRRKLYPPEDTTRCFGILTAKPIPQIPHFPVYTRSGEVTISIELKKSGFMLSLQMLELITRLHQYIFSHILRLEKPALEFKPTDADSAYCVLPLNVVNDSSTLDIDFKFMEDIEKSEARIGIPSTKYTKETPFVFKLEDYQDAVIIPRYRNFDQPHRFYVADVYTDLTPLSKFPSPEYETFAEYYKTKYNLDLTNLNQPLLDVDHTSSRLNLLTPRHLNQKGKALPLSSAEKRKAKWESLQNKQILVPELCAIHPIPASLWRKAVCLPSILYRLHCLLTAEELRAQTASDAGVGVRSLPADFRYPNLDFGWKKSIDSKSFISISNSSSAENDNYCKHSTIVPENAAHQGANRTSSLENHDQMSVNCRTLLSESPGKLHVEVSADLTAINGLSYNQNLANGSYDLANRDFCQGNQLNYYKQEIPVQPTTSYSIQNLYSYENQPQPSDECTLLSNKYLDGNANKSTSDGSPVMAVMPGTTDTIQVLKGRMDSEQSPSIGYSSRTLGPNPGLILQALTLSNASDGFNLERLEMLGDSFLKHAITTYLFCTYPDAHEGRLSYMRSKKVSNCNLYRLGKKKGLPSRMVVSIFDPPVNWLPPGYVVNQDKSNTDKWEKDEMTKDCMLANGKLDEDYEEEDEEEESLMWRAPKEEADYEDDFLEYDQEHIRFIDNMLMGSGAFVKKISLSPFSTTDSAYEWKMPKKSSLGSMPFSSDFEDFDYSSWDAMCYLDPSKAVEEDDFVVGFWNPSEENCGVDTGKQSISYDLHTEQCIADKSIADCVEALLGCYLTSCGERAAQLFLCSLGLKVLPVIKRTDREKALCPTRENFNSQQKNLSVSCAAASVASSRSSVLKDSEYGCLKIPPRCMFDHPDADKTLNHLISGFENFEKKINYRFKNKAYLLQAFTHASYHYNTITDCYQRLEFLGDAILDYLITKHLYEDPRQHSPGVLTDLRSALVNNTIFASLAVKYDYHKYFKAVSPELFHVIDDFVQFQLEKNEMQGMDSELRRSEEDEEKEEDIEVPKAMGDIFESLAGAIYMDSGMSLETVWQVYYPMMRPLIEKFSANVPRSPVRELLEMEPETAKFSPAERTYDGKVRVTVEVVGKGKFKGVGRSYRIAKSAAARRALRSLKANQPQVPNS

The assay has as its target Endoribonuclease Dicer (Homo sapiens) (UniProt Q9UPY3). In words: inhibitors of Dicer pre-microRNA processing, primary screen, biochemical, cat-ELCCA, chemiluminescence (AID 1347074).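 Note: plate controls were vehicle for no effect and no enzyme for full effect; higher signal means more uncleaved substrate so more Dicer inhibition.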 The note with it: cat-ELCCA pre-miR-21 Dicer processing, at 25 µM, active compounds read high.
As to `Cn1nccc1NS(=O)(=O)c1ccc(F)cc1`, the z-score was -0.57.
Take `C=CCc1ccc(OCc2ccc(C(=O)OC)cc2)c(OC)c1`: the z-score was 0.92.
Turning to `Cc1cccc(C2C3=C(CCCC3=O)N=C3c4ccccc4C(=O)C32)c1` (stereo not drawn), the z-score was 2.43.
Regarding `CNNC(=S)Nc1ccc(F)c(C)c1`, the z-score is 1.79.
On to `CS(=O)(=O)N(CC(=O)O)c1cccc2ccccc12`, for which the z-score was -1.7.
Next, `C/C(=N\OC(=O)Nc1ccc(Cl)cc1)c1cc(-c2ccccc2)no1`: -0.26; `O=C(Cn1nc(C(F)(F)F)c2c1CCCC2)Nc1ccc(Cl)cc1`: 1.11.
Next, `O=C(NCc1ccco1)c1nc2ncccn2n1`: 0.13; `CCOC(=O)c1c(NC(=O)C2CCCN2S(=O)(=O)c2ccccc2)sc(C)c1C` (stereo not drawn): 42.8; `O=C(Nc1cccc(F)c1)c1sc2ccccc2c1Cl`: 4.06 (active).
Next, `Cc1oc2cc(Br)c(OC(=O)c3ccco3)cc2c1C(=O)OC(C)C`: 1.65.
For the compound `COC(OC)c1nc(SCc2ccc(Cl)cc2)ncc1C(=O)O`, the z-score is -1.32.
Then `O=c1n(Cc2ccccc2)c2ccccc2n1Cc1ccccc1`, with -0.36; and `CC(C)Oc1ccccc1Oc1ccc([N+](=O)[O-])cn1`, with 14.5 (active).
For the compound `Clc1ccc(Cn2c(-c3ccco3)nc3ccccc32)cc1`, the z-score is 2.46.
Then `Cn1c(=O)c(C#N)c(O)c2ccccc21`, with 0.83; and `O=C1c2oc3ccccc3c(=O)c2C(c2cccc(O)c2)N1c1ccccn1` (stereo not drawn), with 3.7 (active).
Then `Cc1cc(C)c2c(c1)-c1cc(C)nn1C(c1ccc(O)cc1)N2` (stereo not drawn), with 2.1; and `O=C(/C(=N\N=C\c1ccc2c(c1)OCO2)c1ccccc1)c1ccccc1`, with -1.69; and `CS(=O)(=O)n1nc(-c2ccccc2)nc1NCc1ccco1`, with 4.95 (active).
Regarding `COc1cccc(/C=N/NC(=S)Nc2cc(C(F)(F)F)cc(C(F)(F)F)c2)c1O`, the z-score is 5.84 (active).
Then `Cc1ccc(S(=O)(=O)Nc2cc(C)cc(C)c2)cc1`, with 2.36; and `CN1c2ccc(Cl)cc2C(C)(C)C12C=Nc1c(ccc3ccccc13)O2` (stereo not drawn), with -0.52.
On to `Cc1cccc(C)c1NC(=S)NCCC(=O)O`, for which the z-score is 1.63.
Then `CSc1sc(C(=O)Nc2ccc(Cl)cc2)c2c1S(=O)(=O)N(C)c1ccccc1-2`, with -0.3; and `CCN1C(=O)C2(/C(=C(/O)c3ccc(OC)c(C)c3)C(=O)C(=O)N2CCCOC)c2ccccc21` (stereo not drawn), with 1.63; and `CC(C)Cn1c(C2CC(=O)N(c3ccccc3)C2)nc2ccccc21` (stereo not drawn), with 5.98 (active).
With `CCc1c(C)nc2cc(-c3ccc(Br)cc3)[nH]n2c1=O`, the z-score is 1.4.
Then `Cc1[nH]c2ccccc2c1C1(O)C(=O)Nc2ccccc21` (stereo not drawn), with 0.91; and `COc1ccc(C2CC(=O)C3=C(C2)Nc2ccccc2NC3c2cc(F)ccc2F)cc1` (stereo not drawn), with 3.99 (active).
Next, `Nc1n[nH]c2c1CSc1ccc(Cl)cc1-2`: -4.16.
Take `Cc1cc(C)c2c(N)c(-c3n[nH]c(=S)n3C)sc2n1`: the z-score is -3.29.
Then `Cc1ccc(S(=O)(=O)NC(=O)Nc2nc(-c3ccc(F)c(F)c3)cs2)cc1`, with -0.18; and `O=S(=O)(c1ccc(Cl)cc1)N1CCN(c2cc(C(F)(F)F)nc3ccccc23)CC1`, with -1.11; and `O=S(=O)(c1ccc(C2Nc3ccc(Cl)cc3C3C=CCC32)cc1)N1CCOCC1` (stereo not drawn), with -0.43.
As to `Cc1cccc(NC(c2cccc(F)c2)c2ccc3ccc(C)nc3c2O)n1` (stereo not drawn), the z-score was 0.62.
Then `O=C(CSCc1c(F)cccc1Cl)NCc1ccc2c(c1)OCO2`, with 1.3; and `C/C(=N\NC(=S)Nc1cccc(F)c1)c1ccco1`, with 5.72 (active).
Then `CCOCCOC(=O)C1=C(C)NC2=C(C(=O)CCC2)C1c1ccc(O)c(OCC)c1` (stereo not drawn), with -0.34.
Next, `O=C(O)/C=C/C(=O)N1CCN(c2nccc(C(F)(F)F)n2)CC1`: 0.2; `COc1ccc2cc(S(=O)(=O)N3CCN(C(c4ccccc4)c4ccccc4)CC3)ccc2c1`: 0.57; `CC1(C)N=C(N)N=C(N)N1c1cc(Cl)c(Cl)cc1Cl`: -0.47.
In the case of `COc1cccc(CNC2CS(=O)(=O)CC2O)c1` (stereo not drawn), the z-score is 0.5.
Next, `Cc1nc2ccccc2n1CCOc1ccc(Cl)cc1`: 0.74.
Then `CCOc1ccc(S(=O)(=O)N2CCSC2c2cccc(Cl)c2)cc1` (stereo not drawn), with 1.41; and `O=C(NC(=O)c1c(F)cccc1F)Nc1ccc(Br)cc1F`, with 0.21; and `CC(C)c1cc(C(C)C)c(S(=O)(=O)NCc2cccnc2)c(C(C)C)c1`, with -0.34.
On to `Cc1ccc(-n2c(C)nc3sc4c(c3c2=O)CCC(C)C4)cc1` (stereo not drawn), for which the z-score was -0.76.
Then `COC(=O)c1ccc(S(=O)(=O)NCc2ccccc2)n1C`, with 1.21; and `CC(C)N1CNc2nc3ccccc3n2C1`, with 1.6.
Then `CSc1n[nH]c(N)c1-c1ccccn1`, with 6.44 (active); and `COCCCNc1nc(-c2ccccc2)cs1`, with 1.18; and `Cc1cc(N2C(=O)CC(C)(C)CC2=O)n(C)n1`, with -0.86.
Then `CCOC(=O)/C(=N\Nc1ccccc1)c1csc(N)n1`, with 0.02; and `FC(F)(F)c1cccc(NC(=S)NNc2nccc(C(F)(F)F)n2)c1`, with 3.39 (active).
On to `O=C(c1cccnc1)N(c1ccc2oc(=O)sc2c1)S(=O)(=O)c1ccccc1`, for which the z-score is 3.74 (active).
Next, `O=S(=O)(c1cccc(-c2cn3ccccc3n2)c1)N1CCCC1`: -0.49.
Next, `CC(=O)/C(=C\N=S(C)(=O)c1ccc(C)cc1)S(=O)(=O)c1ccc(Cl)cc1` (stereo not drawn): -3.56; `O=C(Nc1nc2ccsc2c(=O)s1)c1ccccc1`: -0.44.
Next, `COc1ccc(NC(=O)NCc2c(-c3ccccc3)noc2C)cc1OC1CCCC1`: -0.22; `COc1ccc(-c2c(C)nn3c2N=C(c2ccccc2)CC3c2ccco2)cc1` (stereo not drawn): -0.12.
For the compound `O=C(CSc1nc2c(c(C(F)(F)F)n1)CCc1ccccc1-2)N1CCOCC1`, the z-score was 0.53.
Next, `C/C(=N\NS(=O)(=O)c1ccc(Cl)cc1)c1cc(-c2ccccc2)no1`: -0.51; `C#CC1(NS(=O)(=O)c2ccc(Sc3ccccc3)c([N+](=O)[O-])c2)CCCCC1`: -0.19; `COc1ccc(-n2ncc(C(=O)NCc3c(Cl)cccc3Oc3ccccc3)c2C)cc1`: -2.95.
Next, `CCOC(=O)Cc1csc(NC(=O)Nc2cccc3ccccc23)n1`: 6.9; `COC(=O)COc1c(C)cc(-c2nn(C)c(=O)c3ccccc23)cc1C`: -1.18.
Then `Cc1ccc2nc(-c3ccc(NS(=O)(=O)c4ccc(Cl)s4)cc3)sc2c1`, with 4.31 (active); and `CN(C(=O)CSc1nc(C2CCCCC2)c(C#N)c(=O)[nH]1)c1ccccc1`, with -0.59.
Regarding `O=C(N/C=C/c1ccsc1)Nc1cc(C(F)(F)F)cc(C(F)(F)F)c1`, the z-score was 0.88.
For the compound `Cc1cn(C(=O)Nc2ccccc2)nc1-c1cccs1`, the z-score was 1.17.
Consider `CCOC(=O)C(C)Oc1ccc2c(=O)c(-c3ccc(OC)c(OC)c3)c(C(F)(F)F)oc2c1` (stereo not drawn), for which the z-score is 0.03.
As to `Cc1ccc(C2Nc3nonc3NC3=C2C(=O)CC(C)(C)C3)cc1` (stereo not drawn), the z-score is -0.08.
With `Cc1cc(C)c2oc(-c3ccc(C)c(NC(=O)C(C)C)c3)nc2c1`, the z-score was 0.37.
Then `Cc1[nH]nc(NCc2ccccc2)c1[N+](=O)[O-]`, with -1.14.
On to `Cc1cc2n(n1)C(c1cc(C(C)(C)C)c(O)cc1O)Nc1ccccc1-2` (stereo not drawn), for which the z-score was 3.4 (active).
Turning to `O=C(O)Cc1ccc(-c2ccccc2)cc1`, the z-score is -0.37.
Next, `C=CCOc1ccc(C(=O)N(Cc2ccc(OC)cc2)C2CCS(=O)(=O)C2)cc1` (stereo not drawn): 1.67.
Then `CCCCN(CC)c1ncnc2ccc(C)cc12`, with 3.53 (active); and `COc1cc(OC)cc(-c2nc3n(n2)C(c2ccc(OC)c(OC)c2)C2=C(CC(C)(C)CC2=O)N3)c1` (stereo not drawn), with 0.99.
With `O=C(O)C1=Cc2cc(Cl)ccc2OC1`, the z-score was 1.52.
In the case of `CCOC(=O)C1=C(C)Nc2nnnn2C1c1ccc(O)cc1` (stereo not drawn), the z-score was -2.24.
On to `O=c1oc2cc(S(=O)(=O)N3CCCCC3)ccc2c2ccc(S(=O)(=O)N3CCCCC3)cc12`, for which the z-score is 1.67.
Then `CC(C)=Cc1nc2cccc(F)c2c(=O)o1`, with 0.25; and `COc1csc2nc(C)cc(C)c12`, with 2.93.
Turning to `Nc1ccc(/C=C/c2nc3ccccc3[nH]2)cc1`, the z-score was 4.8 (active).
Then `CCS(=O)(=O)n1nc(-c2ccc(OC)cc2)nc1SC`, with 3.58 (active); and `O=C1CC(c2ccc(F)cc2)Cc2nc3nc(C(F)(F)F)nn3cc21` (stereo not drawn), with -0.42.
Next, `CC1(C)SC2C(NC(=O)COc3ccccc3)C(=O)N2C1C(=O)O` (stereo not drawn): 1.11; `CCCc1n(CC(O)COc2ccc(C)cc2)c2ccccc2[n+]1C` (stereo not drawn): -0.91.
Next, `O=C(O)CCC(=O)c1ccc2ccccc2c1`: 0.56; `Cc1ccnc(NC(c2ccc(O)cc2)c2ccc3ccc(C)nc3c2O)c1` (stereo not drawn): 4.59 (active).
With `Cn1c(Oc2ccccc2Br)nc2c1c(=O)n(Cc1ccccc1)c(=O)n2C`, the z-score was 5.58 (active).
Next, `O=C1/C(=C/c2ccc(Cl)cc2)CCC/C1=C\c1ccc(Cl)cc1`: -1.13.
Next, `CCOC(=O)c1sc(SC)c(-c2ccccc2)c1N`: 11.5 (active); `Cn1c(CSc2cccs2)nnc1SCc1c(Cl)cccc1Cl`: 0.02; `Fc1ccc(-c2cc3ncc4c(n3n2)-c2cc(F)ccc2OC4)cc1`: -1.86.
Then `CC(C)(C)NC(=O)c1nn2c(C(F)(F)F)cc(-c3ccccc3)nc2c1Cl`, with -0.55.
